Experimental data as given in PubChem BioAssay AID1347420 (Sanford-Burnham Center for Chemical Genomics, 2020).
Hit rate of the full screen: of about 1,300 compounds, about 980 (75%) were called active. Not shown: some 4% with an inconclusive outcome. The list shows a part of the results.

Biological target: Sulfhydryl oxidase 1 (Homo sapiens) (UniProt O00391)
Assay: inhibition of human sulfhydryl oxidase QSOX1 – biochemical, HyperBlu H2O2 luminescence, HTS, primary screen (AID 1347420)
Conditions: recombinant QSOX1, HyperBlu H2O2 luminescence; at 12.5 µM; hits give high values; active = any value above zero

Chain of Sulfhydryl oxidase 1 (Homo sapiens) (O00391 whole entry, looked up): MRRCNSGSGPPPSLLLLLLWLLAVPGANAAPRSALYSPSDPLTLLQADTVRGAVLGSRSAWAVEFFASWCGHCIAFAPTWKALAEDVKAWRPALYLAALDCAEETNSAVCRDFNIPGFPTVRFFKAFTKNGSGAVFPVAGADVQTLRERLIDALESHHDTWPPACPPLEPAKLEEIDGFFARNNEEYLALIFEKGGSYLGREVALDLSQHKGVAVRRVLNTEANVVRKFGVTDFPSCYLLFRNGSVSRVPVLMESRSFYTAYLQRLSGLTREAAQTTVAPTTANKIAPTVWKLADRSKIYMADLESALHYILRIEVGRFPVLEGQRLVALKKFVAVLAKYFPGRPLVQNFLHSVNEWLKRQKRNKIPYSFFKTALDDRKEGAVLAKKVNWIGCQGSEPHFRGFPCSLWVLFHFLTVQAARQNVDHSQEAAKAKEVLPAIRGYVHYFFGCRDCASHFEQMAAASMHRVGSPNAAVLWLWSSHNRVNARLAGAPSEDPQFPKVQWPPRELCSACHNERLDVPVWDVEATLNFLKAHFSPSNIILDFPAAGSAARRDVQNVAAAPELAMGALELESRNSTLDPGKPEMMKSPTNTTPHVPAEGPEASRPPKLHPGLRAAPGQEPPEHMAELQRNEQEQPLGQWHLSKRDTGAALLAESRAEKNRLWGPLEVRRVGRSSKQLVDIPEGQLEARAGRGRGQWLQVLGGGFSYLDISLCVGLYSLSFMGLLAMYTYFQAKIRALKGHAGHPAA

Row | Compound | inhibition
1 | COc1cccc2c1[C@@H]1CN(CCCCn3c(=O)[nH]c4c(sc5ncc(-c6ccccc6)nc54)c3=O)C[C@@H]1CO2 | 47% (active)
2 | Cc1ccccc1/C=C/C1=NCCN1 | -1.6% (inactive)
3 | OCc1cc(C(O)CNCCCCCCOCCCCc2ccccc2)ccc1O (stereo unspecified) | 34.4% (active)
4 | CN1Cc2c(N)cccc2C(c2ccccc2)C1 (stereo unspecified) | -2.6% (inactive)
5 | NC(N)=NC(N)=Nc1ccccc1 | 6% (active)
6 | COc1cc2nc(N3CCN(C(=O)C4COc5ccccc5O4)CC3)nc(N)c2cc1OC (stereo unspecified) | 11.9% (active)
7 | O=C(O)CCCC[C@@H]1CCSS1 | 0.1% (active)
8 | OC(CCN1CCCCC1)(c1ccccc1)C1CC2C=CC1C2 (stereo unspecified) | 8.3% (active)
9 | O=C(O)CC1CCCc2ccccc2C1O (stereo unspecified) | 8.6% (active)
10 | CCCN(CCC)CCc1cccc2c1CC(=O)N2 | -8.3% (inactive)
11 | N=C(N)c1ccc(N)cc1 | -0.4% (inactive)
12 | O=c1ccn([C@@H]2O[C@H](COP(=O)(O)OP(=O)(O)O)[C@@H](O)[C@H]2O)c(=O)[nH]1 | -0.8% (inactive)
13 | CCOC(=O)C(C)Oc1cccc2c(=O)n(CC(=O)Nc3ccc4c(c3)OCCO4)ccc12 (stereo unspecified) | 9.3% (active)
14 | CC(C)CC(NP(=O)(O)O[C@@H]1O[C@@H](C)[C@H](O)[C@@H](O)[C@H]1O)C(=O)NC(Cc1c[nH]c2ccccc12)C(=O)O (stereo partly specified) | 59.4% (active)
15 | CC(C)(Oc1ccc(C2CC2(Cl)Cl)cc1)C(=O)O (stereo unspecified) | -2.9% (inactive)
16 | O=C(O)C1CN(CCCP(=O)(O)O)CCN1 (stereo unspecified) | 37% (active)
17 | CC1=C(/C=C/C(C)=C/C=C/C(C)=C/C(=O)O)C(C)(C)CCC1 | 11.4% (active)
18 | CCOC(=O)c1cnc2c(cnn2CC)c1NN=C(C)C | 19.1% (active)
19 | CCc1ccc(/C=C2/SC(=S)NC2=O)cc1 | 69.4% (active)
20 | N[C@H](C(=O)O)[C@H](O)C(=O)O | -0.9% (inactive)
21 | CCN(CC)CC#CCOC(=O)C(O)(c1ccccc1)C1CCCCC1 (stereo unspecified) | 8.3% (active)
22 | CCCCc1oc2ccccc2c1C(=O)c1cc(I)c(OCCN(CC)CC)c(I)c1 | 18% (active)

Row | Compound | inhibition
23 | CCCCCCCC/C=C\CCCCCCCC(=O)NCCO | 0.4% (active)
24 | CN1CCc2cc(Cl)c(O)cc2[C@@H](c2ccccc2)C1 | 35.8% (active)
25 | CCN(CC)CCCC(C)Nc1c2ccc(Cl)cc2nc2ccc(OC)cc12 (stereo unspecified) | -13% (inactive)
26 | CO/N=C(\C(=O)N[C@@H]1C(=O)N2C(C(=O)O)=C(CSc3nc(=O)c(O)nn3C)CSC12)c1csc(N)n1 (stereo partly specified) | 24.6% (active)
27 | N[C@H](CCCP(=O)(O)O)C(=O)O | 13.7% (active)
28 | CN(C)CCOC(=O)COc1ccc(Cl)cc1 | 2.2% (active)
29 | Cc1cc(Cn2cnc3c2C[C@@H](C(=O)O)N(C(=O)C(c2ccccc2)c2ccccc2)C3)ccc1N | 29.8% (active)
30 | NC(=O)CNCCC(c1ccccc1)c1ccccc1 | 1.3% (active)
31 | CC(C)(C)c1ccc(C(=O)CCCN2CCC(OC(c3ccccc3)c3ccccc3)CC2)cc1 | 8.3% (active)
32 | CNC[C@H](O)c1ccc(O)c(O)c1 | 53.5% (active)
33 | N[C@@H](Cc1ccc(O)c(I)c1)C(=O)O | 14.8% (active)
34 | CCN1CCC[C@H]1CNC(=O)c1cc(S(N)(=O)=O)ccc1OC | 1% (active)
35 | CC1CN(S(=O)(=O)c2cccc3cnccc23)CCN1 (stereo unspecified) | 4.9% (active)
36 | COc1ccc([C@@H]2Sc3ccccc3N(CCN(C)C)C(=O)[C@@H]2OC(C)=O)cc1 | 10.6% (active)
37 | c1ccc2c(c1)CCCC2C1=NCCN1 (stereo unspecified) | 7.7% (active)
38 | COc1cc(C(O)CO)ccc1OS(=O)(=O)O (stereo unspecified) | 2.7% (active)
39 | COc1ccccc1N1CCN(CCCNc2cc(=O)n(C)c(=O)n2C)CC1 | 22% (active)
40 | Cc1ccc(S(=O)(=O)N[C@@H](Cc2ccccc2)C(=O)CCl)cc1 | 4% (active)
41 | CNC1(C)C2CCC(C2)C1(C)C (stereo unspecified) | -4.4% (inactive)
42 | Nc1nc2c(ncn2COC(CO)CO)c(=O)[nH]1 | 10.7% (active)
43 | O=C(c1ccc(F)cc1)C1CCN(CCn2c(=O)[nH]c3ccccc3c2=O)CC1 | -10.7% (inactive)
44 | COc1cc([C@@H]2c3cc4c(cc3[C@@H](O[C@@H]3O[C@@H]5CO[C@@H](C)O[C@H]5[C@H](O)[C@H]3O)[C@H]3COC(=O)[C@H]23)OCO4)cc(OC)c1O | 31.7% (active)

Row | Compound | inhibition
45 | CCN1C(=O)C=CC1=O | 12.3% (active)
46 | O=C(CCCCCN1CCN(c2ccccc2-c2ccccc2)CC1)NC1CCCc2ccccc21 (stereo unspecified) | 22.8% (active)
47 | CSC(N)=NCCC[C@H](N)C(=O)O | 8% (active)
48 | C[C@]12CCC(=O)C=C1CC[C@@H]1[C@@H]2[C@@H](O)C[C@@]2(C)[C@H]1CC[C@]2(O)C(=O)CO | 9% (active)
49 | O=C(O)/C=C/C(O)c1ccc(Cl)cc1 (stereo unspecified) | -40.2% (inactive)
50 | Clc1cccc(Cl)c1NC1=NCCN1 | 7.2% (active)
51 | OCCN1CCN(CC/C=C2/c3ccccc3Sc3ccc(C(F)(F)F)cc32)CC1 | 3.4% (active)
52 | Nc1nc(N)c(N=O)c(OCC2CCCCC2)n1 | 29.8% (active)
53 | CCN(CC)C(=O)c1ccc(O)c(OC)c1 | 17.3% (active)
54 | COc1ccc(CCN(C)CCCC(C#N)(c2cc(OC)c(OC)c(OC)c2)C(C)C)cc1OC (stereo unspecified) | 17% (active)
55 | CC(=O)O[C@]1(C(C)=O)CC[C@H]2[C@@H]3C=C(Cl)C4=CC(=O)[C@@H]5C[C@@H]5[C@]4(C)[C@H]3CC[C@@]21C | -5.1% (inactive)
56 | C#CCN(C)CCCOc1ccc(Cl)cc1Cl | 6.1% (active)
57 | COc1ccccc1N1CCN(CCN(C(=O)C2CCCCC2)c2ccccn2)CC1 | 40.4% (active)
58 | NC/C=C\C(=O)O | 7.5% (active)
59 | COc1ccc(NC=O)c(C(=O)CCNC(C)=O)c1 | -9.8% (inactive)
60 | Nc1ncnc2c1ncn2[C@@H]1O[C@H](COP(=O)(O)CP(=O)(O)OP(=O)(O)O)[C@H](O)C1O (stereo partly specified) | 13.7% (active)
61 | c1ccc(CN2CCC3(CCCc4ccccc43)CC2)cc1 | -10.4% (inactive)
62 | CC(=O)[C@H]1CC[C@H]2[C@@H]3CCC4=CC(=O)CC[C@]4(C)[C@H]3CC[C@]12C | 12.3% (active)
63 | COCC(=O)O[C@]1(CCN(C)CCCc2nc3ccccc3[nH]2)CCc2cc(F)ccc2[C@@H]1C(C)C | 2.9% (active)
64 | N=C(N)c1ccccc1 | -0.4% (inactive)
65 | COC(=O)[C@H]1[C@H]2C[C@@H]3c4[nH]c5cc(OC)ccc5c4CCN3C[C@H]2C[C@@H](OC(=O)c2cc(OC)c(OC)c(OC)c2)[C@@H]1OC | 33% (active)
66 | N=C(N)c1ccc(OCCCCCOc2ccc(C(=N)N)cc2)cc1 | 14.9% (active)

Row | Compound | inhibition
67 | CC/C(=C(\c1ccccc1)c1ccc(OCCN(C)C)cc1)c1ccccc1 | -2.1% (inactive)
68 | CCC1(O)CC2CN(CCc3c([nH]c4ccccc34)[C@@](C(=O)OC)(c3cc4c(cc3OC)N(C)C3[C@]45CCN4CC=C[C@@](CC)([C@@H](OC(C)=O)[C@]3(O)C(=O)OC)[C@H]45)C2)C1 (stereo partly specified) | 18.8% (active)
69 | N[C@H](C(=O)O)c1cc(O)cc(O)c1 | 5.6% (active)
70 | CCN1CCCC1CNC(=O)c1cc(S(N)(=O)=O)ccc1OC (stereo unspecified) | -11.2% (inactive)
71 | Cc1ccc(/C(=C\CN2CCCC2)c2ccccn2)cc1 | -62.9% (inactive)
72 | N[C@H](C(=O)O)[C@H]1C[C@@H]1C(=O)O | 20.9% (active)
73 | NCCCNCCSP(=O)(O)O | 7.6% (active)
74 | O=c1[nH]cnc2[nH]ncc12 | 19.2% (active)
75 | CCN1/C(=C/C(C)=O)Sc2ccc(OC)cc21 | 58.1% (active)
76 | Nc1ccc(S(=O)(=O)Nc2ccnn2-c2ccccc2)cc1 | 27.9% (active)
77 | CCN(CC)CCNC(=O)c1cc(Cl)c(N)cc1OC | 2.2% (active)
78 | CSc1ccc2c(c1)C(N1CCN(C)CC1)Cc1ccccc1S2 (stereo unspecified) | 1.3% (active)
79 | COc1ccc(CCN(C)CCCC(C#N)(c2ccc(OC)c(OC)c2)C(C)C)cc1OC (stereo unspecified) | 9.1% (active)
80 | C#CCn1c(=O)c2c(ncn2C)n(C)c1=O | 4% (active)
81 | CC1CNCCN1S(=O)(=O)c1cccc2cnccc12 (stereo unspecified) | 37.4% (active)
82 | N[C@@H](Cc1cnc[nH]1)C(=O)O | -5.8% (inactive)
83 | COc1ccccc1N1CCN(CCCCNC(=O)c2ccc3ccccc3c2)CC1 | 36.1% (active)
84 | NC1=NCC2c3ccccc3Cc3ccccc3N12 (stereo unspecified) | 2.9% (active)
85 | O=C1NC(=O)/C(=C/c2ccc3c(c2)OC(F)(F)O3)S1 | 21.2% (active)
86 | NC(=Nc1ccccc1)NC(=O)c1nc(Cl)c(N)nc1N | 13.3% (active)
87 | CCOC(=O)c1ncn2c1CN(C)C(=O)c1cc(F)ccc1-2 | 11.8% (active)
88 | CCOC(=O)[C@H](CCc1ccccc1)N[C@@H](C)C(=O)N1[C@H](C(=O)O)C[C@H]2CCCC[C@@H]21 | 12.1% (active)

Row | Compound | inhibition
89 | CC(C)NCC(O)COc1cccc2ccccc12 (stereo unspecified) | 10.3% (active)
90 | O=C(O)c1cccnc1C(=O)O | 5.1% (active)
91 | Cc1nc(N=Nc2ccc(C(=O)O)cc2)c(COP(=O)(O)O)c(C=O)c1O | 14.2% (active)
92 | CC(C)C(=O)Nc1ccc([N+](=O)[O-])c(C(F)(F)F)c1 | 4.7% (active)
93 | NCCCS(=O)(=O)O | 14.2% (active)
94 | O=C1OC(=O)C2C3CCC(O3)C12 (stereo unspecified) | 9.8% (active)
95 | O=C1NCc2c1c1c3ccccc3[nH]c1c1[nH]c3ccccc3c21 | 13.3% (active)
96 | CCCCCC(O)CCCC(=O)O (stereo unspecified) | -0.3% (inactive)
97 | O=C(O)CCC(=O)N1CCCC1C(=O)O (stereo unspecified) | -11.1% (inactive)
98 | COC(=O)[C@@H](N)Cc1ccc(O)c(O)c1 | 48.2% (active)
99 | O=C(O)CP(=O)(O)O | 10% (active)
100 | Clc1ccc(N2CCN(Cc3c[nH]c4ncccc34)CC2)cc1 | 12.6% (active)
101 | Clc1ccc(N2CCN(Cc3cc4ccccn4n3)CC2)cc1 | 63.8% (active)
102 | COc1ccccc1N1CCN(CCN2C(=O)CC3(CCCC3)CC2=O)CC1 | 61.3% (active)
103 | OCCN1CCN(CCCN2c3ccccc3Sc3ccc(C(F)(F)F)cc32)CC1 | 92.8% (active)
104 | O=C1N=C([O-])CN1/N=C/C1=C[C+]=C(c2ccc([N+](=O)[O-])cc2)O1 | 53% (active)
105 | CC(N)(Cc1ccc(O)cc1)C(=O)O (stereo unspecified) | 50.5% (active)
106 | CNCCC(Oc1ccccc1C)c1ccccc1 (stereo unspecified) | 0.9% (active)
